Measured values taken from the supplement of paper PMC6897291.
Structures can show the parent of a compound that is named as a salt.

System: RIVA
Experiment: growth inhibition by drug plus 177Lu-lilotomab satetraxetan (1 - RLU/untreated control) (fraction); higher = stronger inhibition
Details: 177Lu-lilotomab satetraxetan 0.5 ug/ml
Description: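 RIVA (RI-1) ABC-DLBCL cells were pretreated or not for 18 h with 0.5 ug/ml 177Lu-lilotomab satetraxetan (600 MBq/mg), washed and seeded (3000 cells/well) on 384-well plates pre-printed with the Selleck Cambridge Cancer Compound library. Viability was read by RealTime-Glo luminescence on days 3-6 after seeding. Effect = 1 - RLU/mean RLU of the 48 untreated no-drug control wells per plate; Bliss score = (M-E)/(1-Fa).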

SMILES: COCC[n+]1c2c(n(Cc3cnccn3)c1C)C(=O)c1ccccc1C2=O
- growth inhibition by drug plus 177Lu-lilotomab satetraxetan (10 nM, time (day): 3): 0.988
- growth inhibition by drug plus 177Lu-lilotomab satetraxetan (10 nM, time (day): 4): 0.985
- growth inhibition by drug plus 177Lu-lilotomab satetraxetan (10 nM, time (day): 5): 0.986
- growth inhibition by drug plus 177Lu-lilotomab satetraxetan (10 nM, time (day): 6): 0.986
- growth inhibition by drug plus 177Lu-lilotomab satetraxetan (100 nM, time (day): 3): 0.986
- growth inhibition by drug plus 177Lu-lilotomab satetraxetan (100 nM, time (day): 4): 0.989
- growth inhibition by drug plus 177Lu-lilotomab satetraxetan (100 nM, time (day): 5): 0.989
- growth inhibition by drug plus 177Lu-lilotomab satetraxetan (100 nM, time (day): 6): 0.989

SMILES: Nc1nc(Cl)nc2c1ncn2[C@H]1C[C@H](O)[C@@H](CO)O1 [Cladribine]
- growth inhibition by drug plus 177Lu-lilotomab satetraxetan (10 nM, time (day): 3): 0.528
- growth inhibition by drug plus 177Lu-lilotomab satetraxetan (10 nM, time (day): 4): 0.571
- growth inhibition by drug plus 177Lu-lilotomab satetraxetan (10 nM, time (day): 5): 0.602
- growth inhibition by drug plus 177Lu-lilotomab satetraxetan (10 nM, time (day): 6): 0.611
- growth inhibition by drug plus 177Lu-lilotomab satetraxetan (100 nM, time (day): 3): 0.683
- growth inhibition by drug plus 177Lu-lilotomab satetraxetan (100 nM, time (day): 4): 0.807
- growth inhibition by drug plus 177Lu-lilotomab satetraxetan (100 nM, time (day): 5): 0.843
- growth inhibition by drug plus 177Lu-lilotomab satetraxetan (100 nM, time (day): 6): 0.878

SMILES: CN1C(=O)C(Cc2c[nH]c3ccccc23)NC1=S (stereo not given) [Necrostatin-1]
- growth inhibition by drug plus 177Lu-lilotomab satetraxetan (10 nM, time (day): 3): 0.451
- growth inhibition by drug plus 177Lu-lilotomab satetraxetan (10 nM, time (day): 4): 0.501
- growth inhibition by drug plus 177Lu-lilotomab satetraxetan (10 nM, time (day): 5): 0.519
- growth inhibition by drug plus 177Lu-lilotomab satetraxetan (10 nM, time (day): 6): 0.523
- growth inhibition by drug plus 177Lu-lilotomab satetraxetan (100 nM, time (day): 3): 0.368
- growth inhibition by drug plus 177Lu-lilotomab satetraxetan (100 nM, time (day): 4): 0.476
- growth inhibition by drug plus 177Lu-lilotomab satetraxetan (100 nM, time (day): 5): 0.476
- growth inhibition by drug plus 177Lu-lilotomab satetraxetan (100 nM, time (day): 6): 0.476

SMILES: COC(=O)C1=C(C)NC(C)=C(C(=O)OCCCN2CCC(c3ccccc3)(c3ccccc3)CC2)[C@H]1c1cccc([N+](=O)[O-])c1 [S-(+)-Niguldipine hydrochloride]
- growth inhibition by drug plus 177Lu-lilotomab satetraxetan (10 nM, time (day): 3): 0.569
- growth inhibition by drug plus 177Lu-lilotomab satetraxetan (10 nM, time (day): 4): 0.592
- growth inhibition by drug plus 177Lu-lilotomab satetraxetan (10 nM, time (day): 5): 0.608
- growth inhibition by drug plus 177Lu-lilotomab satetraxetan (10 nM, time (day): 6): 0.623
- growth inhibition by drug plus 177Lu-lilotomab satetraxetan (100 nM, time (day): 3): 0.527
- growth inhibition by drug plus 177Lu-lilotomab satetraxetan (100 nM, time (day): 4): 0.552
- growth inhibition by drug plus 177Lu-lilotomab satetraxetan (100 nM, time (day): 5): 0.566
- growth inhibition by drug plus 177Lu-lilotomab satetraxetan (100 nM, time (day): 6): 0.562

SMILES: CNC(=O)[C@@H](NC(=O)[C@H](CC(C)C)[C@H](O)C(=O)NO)C(C)(C)C [Marimastat]
- growth inhibition by drug plus 177Lu-lilotomab satetraxetan (10 nM, time (day): 3): 0.34
- growth inhibition by drug plus 177Lu-lilotomab satetraxetan (10 nM, time (day): 4): 0.438
- growth inhibition by drug plus 177Lu-lilotomab satetraxetan (10 nM, time (day): 5): 0.469
- growth inhibition by drug plus 177Lu-lilotomab satetraxetan (10 nM, time (day): 6): 0.492
- growth inhibition by drug plus 177Lu-lilotomab satetraxetan (100 nM, time (day): 3): 0.34
- growth inhibition by drug plus 177Lu-lilotomab satetraxetan (100 nM, time (day): 4): 0.431
- growth inhibition by drug plus 177Lu-lilotomab satetraxetan (100 nM, time (day): 5): 0.449
- growth inhibition by drug plus 177Lu-lilotomab satetraxetan (100 nM, time (day): 6): 0.457
